Experimental data published in PubChem BioAssay AID2125 (NMMLSC, 2009).
Unmarked numbers belong to inactive results.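 Rule for the calls: active = combined score above 50, rising as EC50 falls below 10 µM and growth at top dose drops; inactive = the rest.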 Peptide text beside a SMILES is read from it. * marks the point of attachment. Cbz = O=C(OCc1ccccc1)*

Tested on: YE4008
Test: growth inhibition of S. cerevisiae strain panel, profiling panel, 26S proteasome disassembly project, secondary panel, OD600 (AID 2125)
Conditions: growth OD600, 6-8 h, at 100 µM, stronger effect = lower value

Compound | percent response (growth) [%]
CC(C)C[C@@H](C=O)NC(=O)[C@H](CC(C)C)NC(=O)[C@H](CC(C)C)NC(=O)OCc1ccccc1 (Cbz-Leu-Leu-Leu-aldehyde) | 88.2
CC(=O)N1C(=O)C(=C2C=C(C)OC(C)=C2)c2ccccc21 | 56.6
